# IEC-6 tox: IEC-6 cytotoxicity, counter-screen for KLF5 inhibitors. actives 0.78% (n = 290,000). luminescence viability. inhibition, % at 5 µM; in the data active = inhibition above about 22%;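 note: 0% = plate median of test compound wells and 100% = cytotoxic reference compound wells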
# Ba/F3 V617F tox: lowers viability of Ba/F3 cells expressing EpoR and JAK2V617F; actives 1.1% (n = 220,000); ATP luminescence; inhibition, % at 5.6 µM; AID 1446;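 active = inhibition above the campaign mean plus 3 SD over all tested compounds, cut at about 24% in these data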;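 note: cytokine-independent growth of Ba/F3 cells driven by EpoR plus mutant JAK2; 0% = DMSO-treated cells and 100% = JAK inhibitor I control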
# APP transl inh: APP translation inhibition | actives 0.82% (n = 190,000) | inhibition, % at 2 µM | SH-SY5Y APP 5'UTR-luciferase reporter, luminescence | AID 1285;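 active = inhibition above a set limit, derived from the sample mean plus 3 SD, cut at about 45% in these data; inconclusive = one replicate passes the limit while the other fails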
# aSyn UTR inh: MLPCN primary screen, SNCA 5' untranslated region. alpha-synuclein 5'UTR reporter, inhibitor activity. inhibition, % (tested at 7.5 µM). AID 1813. actives 0.82% (n = 300,000); in the data active = inhibition above about 60%; inconclusive = no clear call, values can overlap the other calls;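 note: H4 neuroglioblastoma cells stably carrying SNCA 5'UTR luciferase fusion; 0% = DMSO wells and 100% = positive control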
# KLF5 inh: suppresses KLF5 promoter-driven expression; DLD-1 KLF5 promoter-luciferase reporter, luminescence; inhibition, % at 5 µM; actives 0.23% (n = 290,000);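 active = inhibition above a per-plate limit of that plate's mean compound inhibition plus 3 SD, cut at about 60% in these data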;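 note: 0% = DMSO wells and 100% = LY294002 at 200 µM; higher means less KLF5 promoter-driven luciferase light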
# BaF3 tox: parental Ba/F3 viability inhibition as JAK2V617F counter-screen; inhibition, % at 5.6 µM; CellTiter-Glo ATP luminescence; actives 1.1% (n = 220,000); AID 1486;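 active = inhibition above a per-campaign cutoff, the mean inhibition of all tested compounds plus 3 SD, cut at about 27% in these data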;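 note: 0% = DMSO wells and 100% = JAK Inhibitor I control wells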
# BaF3 tox 2: parental Ba/F3 viability inhibition for JAK2V617F counter-screen. shares compounds with Ba/F3 V617F tox. CellTiter-Glo luminescence; cells kept alive by added IL-3. inhibition, % at 5.6 µM. actives 31% (n = 580). AID 1520;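 active = cell growth inhibition above the hit limit set in the earlier mutant JAK2 cell screen, cut at about 27% in these data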;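 note: plate controls were DMSO-treated cells for no effect and JAK Inhibitor I control wells for full effect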
# JAK2V617F conf: Ba/F3 EpoR-JAK2V617F viability loss, confirmation; CellTiter-Glo luminescence; actives 66% (n = 580); inhibition, % at 5.6 µM; shares compounds with Ba/F3 V617F tox;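 active = mean inhibition above the hit cutoff derived in the earlier primary screen, cut at about 25% in these data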;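 note: 0% = DMSO-treated cells and 100% = JAK inhibitor I control wells; higher means lower luminescence from reduced cell ATP and viability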
# The depositor's hits bear a star; ? = inconclusive; . = not tested or not shown. Most compounds without a hit are left out; they make up all but 2.2% or so of the library.
SMILES,IEC-6 tox,Ba/F3 V617F tox,APP transl inh,aSyn UTR inh,KLF5 inh,BaF3 tox,BaF3 tox 2,JAK2V617F conf
COc1ccccc1/C=C/c1ccc2cccc(O)c2n1,0.1,.,.,9.9,-38.1,.,.,.
COCCN(CC(=O)NCC1CCCO1)C(=O)CCC(=O)Nc1cc(C)on1 (configuration not stated),-6.2,34.9*,-3.1,7.6,2.4,0.6,-5.5,-8.1
O=C(c1cc([N+](=O)[O-])ccc1N1CCOCC1)N1CCN(c2ccc([N+](=O)[O-])cc2)CC1,.,.,.,0.5,.,.,.,.
COc1ccc(Cl)cc1NC(=O)C(OC)c1ccccc1 (configuration not stated),2.0,1.7,1.1,-7.7,6.1,1.6,.,.
O=C(/C=C/c1ccc(Cl)c(C(F)(F)F)c1)N1CCN(c2ccccn2)CC1,5.9,.,.,-2.3,-9.9,.,.,.
Cc1ccc(C(=O)NC2=NCCS2)cc1,5.4,0.1,.,-118.4,-148.3,-10.3,.,.
Cc1ccc(N(CC(=O)Nc2cc(Cl)ccc2Oc2ccccc2)S(C)(=O)=O)cc1C,8.4,25.6*,0.4,24.4,-5.9,2.5,-3.5,2.8
C#CCSc1nsc(SCC#C)c1C#N,-1.2,44.9*,6.6,-32.0,-45.2,5.8,-3.6,72.2*
CCNc1ccc(C(=O)OCC(=O)NCc2ccccc2Cl)cc1[N+](=O)[O-],-3.9,-2.5,-11.9,10.6,-32.7,2.5,.,.
Cc1cc(C)nc(Nc2cccc(C(F)(F)F)c2)n1,-14.9,.,.,-11.6,-23.4,.,.,.
Cc1c(NC(N)=O)c(=O)n(-c2ccccc2)n1C,3.6,1.1,5.5,-8.7,5.4,79.8*,.,.
C=CCOC(=O)C1=C(C)NC(SCC(N)=O)=C(C#N)C1c1ccc(C)cc1 (configuration not stated),-3.6,-0.9,.,8.0,-7.0,0.9,.,.
CC1CCCN(CCCNC(=O)c2cc3c(Cl)nc4ccccc4c3s2)C1 (configuration not stated),12.7,63.1*,10.2,-20.8,14.6,17.8,1.8,84.6*
Cc1cccc(NC(=O)c2cnn3ccccc23)c1C,2.4,27.9*,.,-84.6,-57.6,9.6,5.5,25.4*
CCOc1ccccc1C(=O)N(CCC(=O)OC)c1ccccn1,2.2,3.4,-15.7,-14.5,-31.2,4.8,.,.
Cc1sc2ncnc(N3CCCC(C)C3)c2c1C (configuration not stated),4.2,4.3,4.3,33.8,8.7,5.5,.,.
COc1cc(/C=N/NC(=O)c2c(-c3c(Cl)cccc3Cl)noc2C)ccc1OCC(N)=O,2.0,.,.,-2.9,-29.8,.,.,.
CCOc1ccc(NC(=S)NNC(=O)CC(C)O)cc1 (configuration not stated),0.3,26.4*,5.0,6.2,-32.7,1.2,-2.0,-5.0
O=C(c1cc([N+](=O)[O-])ccc1N1CCOCC1)N1CCCCC1,7.9,4.5,-7.2,-11.0,-11.7,11.7,.,.
Nc1ccccc1Nc1cccc(C(F)(F)F)c1,-8.5,41.9*,6.7,-51.7,-37.6,0.5,40.4*,92.8*
Cc1ccc(OCCn2cnc3c(N)ncnc32)cc1,6.5,92.6*,4.3,-14.3,-2.2,22.1,81.9*,27.8*
O=[N+]([O-])c1cc(S(=O)(=O)NCCN2CCOCC2)ccc1Sc1nnnn1-c1ccccc1,2.0,45.8*,4.0,-95.8,-10.8,18.9,26.9*,95.8*
CN(Cc1ccc(OCC(O)CN2CCCCC2)cc1)Cc1ccnc2ccccc12 (configuration not stated),0.6,2.2,4.1,-7.6,-21.5,6.1,.,.
COC(=O)C1(C)Cc2cc(OC(C)=O)c(OC(C)=O)cc2N1 (configuration not stated),0.3,37.0*,.,-20.6,-14.1,17.3,4.0,45.6*
COc1ccccc1C(=O)Nc1ccc(Oc2ncnc3sc(-c4ccccc4)cc23)cc1,-5.5,-0.4,18.3,-44.4,-2.2,4.2,.,.
SMILES,IEC-6 tox,Ba/F3 V617F tox,APP transl inh,aSyn UTR inh,KLF5 inh,BaF3 tox,BaF3 tox 2,JAK2V617F conf
Cc1ccccc1CS(=O)(=O)c1nnc([C@H](Cc2ccccc2)NC(=O)OC(C)(C)C)o1,4.4,37.3*,69.9*,20.4,6.7,1.8,1.7,95.0*
O=c1oc2ccc(Cl)cc2nc1/C=C(\O)c1ccco1,-1.0,34.1*,.,-6.2,0.9,15.4,8.6,72.1*
CC1=NN(C(N)=S)C(=O)C1N=Nc1ccc(C)c(Br)c1 (configuration not stated),0.9,.,.,-128.0,-192.3,.,.,.
Cc1ccc(Cl)cc1N1CCN(CC(=O)NC2CCCc3ccccc32)CC1 (configuration not stated),3.6,58.5*,-8.4,-2.9,1.2,3.6,-1.1,6.1
Cc1ccc(C(=O)n2c(N)nc3ccccc32)cc1,8.6,50.7*,-34.8,81.1*,51.2,20.9,6.1,-1.5
COc1ccccc1C(C[N+](=O)[O-])c1c(N)n(C)c(=O)n(C)c1=O (configuration not stated),3.3,37.1*,.,-10.1,-1.8,4.5,-0.7,96.1*
CC(C)CCNC(=O)C(c1cccnc1)N(CCc1ccccc1)C(=O)Cn1nnc2ccccc21 (configuration not stated),-4.9,-3.3,-4.1,7.2,-8.2,2.4,.,.
CCCOc1ccc(C(=O)C(CN2CCCC2)c2ccccc2)cc1 (configuration not stated),6.1,65.5*,92.2*,-46.5,-29.6,6.3,52.3*,99.1*
Cc1c(C#N)c(NC(=O)CCl)n(Cc2ccccc2)c1C,2.8,30.8*,10.0,6.9,-8.2,2.1,48.5*,98.3*
Cc1cccc(NC(=S)N(Cc2ccc(Cl)cc2)Cc2ccc(C(=O)O)cc2)c1,0.7,1.6,-2.2,13.6,5.0,3.1,.,.
CCOc1cc(C(=O)Nc2ccc(N3CCN(S(C)(=O)=O)CC3)cc2)cc(OCC)c1OCC,-4.7,100.3*,-3.9,6.6,-11.4,4.7,-0.9,7.2
COc1ccc(NC(=O)COC(=O)Cc2c(F)cccc2Cl)cc1,5.0,0.1,6.3,-15.3,2.6,2.5,.,.
O=[N+]([O-])c1cccc(S(=O)(=O)Nc2cccc(-c3ccc(N4CCCC4)nn3)c2)c1,.,.,.,-0.4,.,.,.,.
Cc1nn2cc(-c3ccccc3)nc2s1,5.0,4.3,-113.9,-21.3,-64.8,6.9,.,.
CCOC(=O)C1=C(C)NC(=S)NC1C (configuration not stated),-2.8,0.2,-15.7,1.3,-4.7,7.0,.,.
Cc1ccc(C)c(N2CCN(CCCNC(=O)Cn3cccc3C(=O)c3ccccc3C)CC2)c1,14.7,41.1*,-1.8,27.2,-23.8,2.3,1.6,28.9*

# High-throughput results as filed in PubChem.
